Data taken from PubChem BioAssay (NCI).
Where “and” joins values, the source holds several entries; their conditions need not be identical. Equal values may be shown once. The panel holds about 83,000 compounds, 20% with a hit somewhere; the sample as a whole holds those more often.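 48-hour exposure, single concentration, 96-well plates; percent growth endpoint where 0 means no net growth. Active: below 10.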 Calls of active or inactive are those of the source.

Key:
Assay in all cases: NCI-60 one-dose screen, 48 h (100 = growth as untreated, 0 = no growth, -100 = all killed)
Settings in all cases: 10 µM unless noted
[1] = tested on: SK-MEL-2 melanoma
[2] = tested on: SN12C renal
[3] = tested on: UO-31 renal
[4] = tested on: TK-10 renal
[5] = tested on: ACHN renal
[6] = tested on: CAKI-1 renal
[7] = tested on: A498 renal
[8] = tested on: CCRF-CEM leukemia
[9] = tested on: MOLT-4 leukemia
[10] = tested on: SR leukemia
[11] = tested on: RPMI-8226 leukemia
[12] = tested on: OVCAR-8 ovarian
[13] = tested on: OVCAR-5 ovarian
[14] = tested on: OVCAR-4 ovarian
[15] = tested on: SK-OV-3 ovarian
[16] = tested on: IGROV1 ovarian
[17] = tested on: OVCAR-3 ovarian
[18] = tested on: HS 578T breast
[19] = tested on: NCI/ADR-RES ovarian
[20] = tested on: EKVX NSCLC

Measured: growth

O=C1/C(=C/c2ccccc2[N+](=O)[O-])Cc2ccccc21
-1.54% (active) and 13.5% (inactive): [9]
-10.6% (active) and 17.3% (inactive): [16]
active: [5] -23.9% and -43.3% | [6] -10.6% and -9.61% | [8] -0.132% and 4.53% | [11] -5.97% and 3.37% | [14] -36.5% and -39.5% | [17] -23.8% and -50.2% | [19] -47.5%
inactive: [1] 68.4% and 80.5% | [2] 20.3% and 48.5% | [15] 70.4% and 95.2% | [18] 32.3% and 71.2%
-66.2% (active) and 25.9% (inactive): [3]
-18.3% (active) and 14.1% (inactive): [7]
-15.6% (active) and 21.2% (inactive): [4]
0.344% (active) and 59.9% (inactive): [12]
3.7% (active) and 11.5% (inactive): [10]
-1.63% (active) and 12.7% (inactive): [13]

O=C(Nc1ccc(Cl)c(Cl)c1)Nc1ccc(Cl)c(Cl)c1
-28.5% (active) and 20.8% (inactive): [9]
-96.9% (active) and 35.3% (inactive): [4]
-78.7% (active) and 23.2% (inactive): [12]
-16.6% (active) and 28.9% (inactive): [10]
-85.3% (active) and 41.8% (inactive): [13]
-78.9% (active) and 45.5% (inactive): [1]
active: [3] -88.8% and -9.62% | [5] -85.8% and 7.07% | [6] -90.8% and -2.12% | [7] -90.1% and -0.946% | [14] -86.4% | [16] -86.4% and 4.75% | [17] -95.3% and 6.41%
-87% (active) and 29.5% (inactive): [15]
-14% (active) and 21.4% (inactive): [8]
-54.9% (active) and 14.6% (inactive): [19]
-45% (active) and 48.8% (inactive): [18]
inactive: [20] 23.1%

Cn1cc(-c2csc(-c3c[nH]c4ccc(F)cc34)n2)c2cnccc21
inactive: [14] 10.9% | [15] 103% | [19] 11.5%
active: [1] -66.4% | [20] -28.4% | [2] -48.5% | [3] -75.3% | [4] -28% | [5] -54% | [6] -57.8% | [9] -34.7% | [10] -36% | [11] -35.5% | [12] -1.04% | [13] -12.5% | [16] -37.1% | [17] -73.2% | [18] -38.1%

CN1CCN(c2ccc(/C=C/C(=O)c3ccc(O)cc3)cc2)CC1
inactive: [1] 102% | [20] 83.7% | [3] 85.3% | [4] 122% | [5] 105% | [6] 98.9% | [7] 82.9% | [8] 102% | [9] 95% | [10] 101% | [11] 102% | [12] 95.9% | [13] 98.1% | [14] 89.5% | [15] 105% | [16] 105% | [17] 106% | [18] 95.7% | [19] 99.9%

COc1ccc(Oc2nc(Nc3ccc(N4CCOCC4)cc3)ncc2NC(=O)c2cc(OC)cc(OC)c2)cc1
inactive: [1] 95.4% | [20] 94.8% | [3] 55.5% | [4] 103% | [5] 86.1% | [6] 100% | [8] 70% | [9] 53.3% | [10] 34.7% | [11] 53.2% | [12] 92.1% | [13] 123% | [14] 81.3% | [15] 102% | [16] 83.8% | [17] 83.5% | [18] 76.7% | [19] 81.6%

Cn1cc(-c2csc(-c3cn(CCOC(N)=O)c4ccccc34)n2)c2cccnc21
inactive: [1] 84.8% | [20] 68.7% | [3] 79.6% | [4] 82.6% | [5] 97% | [6] 88.2% | [7] 19% | [8] 73.9% | [9] 69.1% | [10] 20.3% | [11] 74.1% | [12] 89.4% | [13] 104% | [14] 102% | [15] 95.2% | [16] 77.7% | [17] 94.9% | [18] 92.6% | [19] 82.9%

O=C(CCN1CCOCC1)Nc1cccc(-n2cc(-c3ccncc3)c(-c3ccc(Cl)c(O)c3)n2)c1
inactive: [1] 14.8% | [20] 55.7% | [3] 41.9% | [4] 54.5% | [5] 34.2% | [6] 38.6% | [7] 10.9% | [8] 17.7% | [9] 28.6% | [10] 16.8% | [11] 17.1% | [12] 39.5% | [13] 62.2% | [14] 66.5% | [15] 25.1% | [16] 51.8% | [17] 14.3% | [19] 21.5%
active: [18] 7.21%

Nc1nc(Nc2ccc(F)cc2)nn1C(=O)c1cc(Cl)ccc1Cl
inactive: [1] 97.3% | [20] 99.7% | [3] 64.7% | [4] 104% | [5] 58.9% | [6] 51.6% | [7] 68.4% | [8] 60.4% | [9] 75.4% | [10] 37.5% | [11] 97.1% | [12] 68.4% | [13] 59.5% | [14] 92.8% | [15] 118% | [16] 62.6% | [17] 72.7% | [18] 56.1% | [19] 69.1%

O=C1/C(=C/c2ccc(F)c(F)c2)CN(C(=O)C(Cl)Cl)C/C1=C\c1ccc(F)c(F)c1
active: [1] -53.4% | [20] -93.7% | [3] -97.9% | [4] -94.6% | [5] -100% | [6] -92.1% | [7] -96.8% | [8] -3.13% | [9] -21% | [10] -21.2% | [11] -31.4% | [12] -95.4% | [13] -72.6% | [14] -67.1% | [15] -35% | [16] -84.5% | [17] -97% | [18] -38.5% | [19] -18%

COc1cc(-c2nc(SCCC(C)C)nc(Nc3ccc(F)cc3)c2C#N)cc(OC)c1OC
inactive: [1] 101% | [20] 85% | [3] 64.6% | [4] 41.4% | [5] 34.1% | [6] 49.6% | [7] 62.5% | [8] 91.4% | [9] 83.4% | [10] 73.1% | [11] 91.2% | [12] 40.7% | [13] 95% | [15] 47.3% | [16] 69.6% | [17] 19.8% | [18] 50.1% | [19] 77.7%
active: [14] 2.39%

CCOC(=O)C(=CCC(C)C)C(=O)OCC
inactive: [1] 113% | [20] 112% | [3] 78.5% | [4] 121% | [5] 103% | [6] 99.4% | [7] 76.2% | [8] 108% | [9] 98.1% | [10] 119% | [11] 99% | [12] 109% | [13] 95.8% | [14] 95.2% | [16] 104% | [17] 99.5% | [18] 98.6% | [19] 93.8%

O=c1c2c([nH]c3ccccc13)CCCC2
118% (inactive) and -8.45% (active): [17]
103% (inactive) and -12% (active): [1]
-32.1% (active) and 37.1% (inactive): [8]
inactive: [20] 103% | [3] 87.6% and 50.4% | [4] 104% and 62.2% | [5] 96.5% and 57.9% | [6] 98.6% and 54.6% | [7] 102% and 49.1% | [9] 83.4% and 34.7% | [10] 87.9% and 10.9% | [11] 87.2% and 38.6% | [12] 99.8% and 40.5% | [13] 91.3% and 78.2% | [14] 100% and 68.5% | [15] 104% and 44.2% | [16] 111% and 44.1% | [18] 98.2% and 72.4% | [19] 104% and 22.2%

O/N=C(/c1ccccc1)c1ccc2c3c(cccc13)CC2
inactive: [1] 96.2% and 92.7% | [20] 79.5% | [3] 73.4% and 81.3% | [4] 113% and 89.7% | [5] 101% and 94.5% | [6] 71.5% and 72.5% | [7] 78.3% and 89.2% | [8] 75.3% and 82.8% | [9] 74.7% and 72.9% | [10] 67% and 66.6% | [11] 75.2% and 70.4% | [12] 87.7% | [13] 97.7% and 95.4% | [14] 83.9% and 77.1% | [16] 97.8% and 98% | [17] 99.4% and 93.3% | [18] 94.4% and 90.2% | [19] 92.8% and 88.6%
